Screens as filed in PubChem.
This is a sample that favours compounds with a hit; in the whole collection about 19% have one here.
Marburg entry inh: qHTS for inhibitors of binding or entry into cells for Marburg Virus | Marburg virus pseudotyped entry inhibition, cell reporter | Potency, µM (doses to about 37.8 µM), inactives show top-dose activity change, negative = inhibition, hits mostly inhibitors | 300,000 tested, 1.8% active; calls by dose curve; tested in HEK293 cells; further: potency means the concentration at half of the fitted maximal effect; on the % scale 0 is the no-effect control and ±100 the full control effect
LASV entry inh: qHTS for Inhibitors of binding or entry into cells for Lassa Virus | Lassa virus pseudotype entry inhibition, cell reporter | Potency, µM (top dose mostly 37.9 µM), without a hit: at the top dose activity change, negative = inhibition, usual class: inhibitors | AID 540256, 2011 | 300,000 tested, 1.2% active; calls by dose curve; tested in HEK293 cells; further: potency means the concentration at half of the fitted maximal effect; on the % scale 0 is the no-effect control and ±100 the full control effect; nearly all actives have a fitted effect of over 50% in size
Pf growth 96h: Primary qHTS for delayed death inhibitors of the malarial parasite plastid, 96 hour incubation; P. falciparum luciferase reporter growth, 96 h; Potency, µM (top dose mostly 28.7 µM), inactives show at the top dose activity change, negative = inhibition, hits mostly inhibitors; 320,000 tested, 6.9% active; AID 504834, 2011; further: potency means the concentration at half of the fitted maximal effect; on the % scale 0 is the no-effect control and ±100 the full control effect
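Compounds incubated with erythrocytes infected by luciferase-expressing P. falciparum (2% hematocrit, 0.05% parasitemia final) for 96 hours, 37 C in 5% CO2. Growth inhibition scored as decreased luciferase luminescence.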
Shiga toxin inh: A qHTS for Small Molecule Inhibitors of Shiga Toxin | 290,000 tested, 9.2% active | inhibition, % at 38.7 µM | AID 2315, 2010 | Vero cells, Shiga toxin protein synthesis inhibition reporter; in the data active means inhibition mostly above about 28%, no sharp cut-off; inactive means mostly below about 43%; further: 0% is about no effect
Pf growth 48h: Primary qHTS for delayed death inhibitors of the malarial parasite plastid, 48 hour incubation. P. falciparum luciferase growth in erythrocytes, 48 h. 310,000 tested, 5.9% active. Potency, µM (titrated, usually from 28.7 µM), for inactives: at the top dose activity change, negative = inhibition, actives largely listed as inhibitors; further: potency means the concentration at half of the fitted maximal effect; on the % scale 0 is the no-effect control and ±100 the full control effect
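Cell-based growth assay: transgenic P. falciparum expressing firefly luciferase, cultured in red cells within RPMI 1640 containing 0.5% w/v Albumax, 24 mM bicarbonate and gentamycin. A drop in luciferase activity indicates inhibition.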
Cycloheximide cs: Cycloheximide Counterscreen for Small Molecule Inhibitors of Shiga Toxin | 300,000 tested, 12% active | cell reporter, cycloheximide protein synthesis inhibition counterscreen | max response, % | AID 2314, 2010; in the data active means max response mostly above about 13%, no sharp cut-off; inactive means mostly below about 14%; further: read at 38.3 µM for the half of the compounds with a filed dose; 0% is about no effect
Starred values were filed as active, the others as inactive; ? = inconclusive; / = no result shown; [ ] = another dose, or the depositor's remark. Unless noted, the call rests on the fitted dose curve; in most records, active means well fitted inhibition curve with a large enough effect; inconclusive means small, poorly fitted or top-dose-only effect, or another doubt; inactive means no such curve, though single readings can be large or run the other way.

SMILES	Marburg entry inh	LASV entry inh	Pf growth 96h	Shiga toxin inh	Pf growth 48h	Cycloheximide cs
Cn1c(N2CCCC2)nc2c1c(=O)n(Cc1ccc(Cl)cc1)c(=O)n2C	28.8%	0.7%	?	-11.5	?	-3.6
Cc1ccc(O)c(C(=O)CC(=O)c2cccc(F)c2)c1	?	?	/	60.6*	?	37.8*
CCOc1ccccc1CNC(=O)c1ccc(NC(=O)C2=CSCCO2)cc1	/	/	?	28.2	-20.2%	18.1*
CCC1CCCCN1C(=O)CSc1nnc(-c2ccco2)o1 (configuration not stated)	-2.1%	11.3%	268.6%	62.2*	328.1%	37.3*
Cc1cccnc1-n1c(CCN2C(=O)c3ccccc3C2=O)nc2ccccc2c1=O	5.4%	7.3%	3.29µM*	22.6	?	4.5
C=CCn1c(=O)c(C(=O)Nc2ccccc2C)c(O)c2ccccc21	-1.8%	?	?	20.1	161.6%	19.5*
O=C(Nc1ccc(Cl)cc1)N1CCN(c2ccccc2)CC1	18.9%	7.4%	11.7µM*	24.2	?	19.5*
COc1ccc(C(=O)/C=C/c2ccc(OC3CSC3)cc2)cc1OC	?	?	16.0%	-3.5	?	4.4
COc1ccc(C)cc1NC(=O)NCCC1=CCCCC1	-0.4%	-16.2%	55.3%	10.2	14.7µM*	-1.4
COc1ccc(OC)c(NC(=O)CCS(=O)(=O)c2cc3c(cc2C)NC(=O)CO3)c1	/	/	13.1%	4.5	-0.6%	-0.5
O=C(COC(=O)C1CC1)Nc1ccc(N=Nc2ccccc2)cc1	?	?	354.6%	78.7*	242.4%	65.7*
O=C(O)c1ccc(S(=O)(=O)NCc2cccnc2)cc1	?	19.6%	18.0%	-1.1	3.7%[0.00184 µM]	-4.9
Cc1cccc(NC(=O)CSCC(=O)NCc2ccco2)c1	/	/	29.5%	-4.1	11.6%	-1.3
CCOC(=O)N1CCC(N2Cc3cccc(C(=O)Nc4ccc(F)cc4)c3C2=O)CC1	-2.3%	-2.2%	-13.1%	12.9	3.29µM*	6.6
Cn1c(=O)c2c(SCc3cccc(C(F)(F)F)c3)nc(-c3ccco3)nc2n(C)c1=O	?	-37.8%[14.3 µM]	?	-20.8	?	-5.9
Cc1nc2c(c(C)c1CCC(=O)Nc1ccc(F)cc1)c(=O)n(C)c(=O)n2C	5.0%[46.1 µM]	22.3%[46.1 µM]	/	/	/	/
O=S(=O)(c1ccc(Cl)nc1)N1CCN(Cc2ccc3c(c2)OCO3)CC1	18.1%	0.8%	/	-11.4	-6.3%	-2.1
O=C(NNc1c(Cl)cc(Cl)cc1Cl)C1CCC1	?	-1.2%	-29.4%	5.1	-1.5%	-3.7
Cc1ccc(O)c(NC(=O)CSc2ccc(Cl)cc2)c1	?	?	0.3%	-4.3	?	-1.0
CCC1CCCCN1C(=O)CSc1nnc(-c2ccc(Cl)cc2)o1 (configuration not stated)	/	/	?	-3.5	/	-4.4
Cc1nc2ccc(NC(=O)c3ccc(S(=O)(=O)N(C)C)cc3)cc2s1	-0.7%[46.1 µM]	-7.6%[46.1 µM]	?	15.1	?	12.5
O=C(NCCCN1CCCC1=O)Nc1ccc([N+](=O)[O-])cc1	/	/	?	42.6	-22.6%	18.1*
Cc1ccc(NC(=O)CN2CCC(NC(=O)C3CCCCC3)CC2)c(Br)c1	-2.5%	-3.1%	11.7µM*	-12.4	-2.4%	-4.2
Cn1c(SCc2ccccc2)nnc1-c1cccs1	-3.1%	3.4%	-9.4%	80.6*	42.7%	31.5*
O=C(NCCOc1ccc(Cl)cc1)c1ccc2c(c1)OCCO2	/	/	172.0%	/	250.6%	/
SMILES	Marburg entry inh	LASV entry inh	Pf growth 96h	Shiga toxin inh	Pf growth 48h	Cycloheximide cs
CCOC(=O)c1sc(N2C(=O)C(O)=C(C(=O)c3ccc(C)o3)C2c2ccc(OC)c(OC)c2)nc1C (configuration not stated)	?	-37.0%[46.1 µM]	14.3%	-15.4	-20.3%	10.9
Cc1ccc(NC2CC(=O)N(c3ccc(N4CCCCC4)cc3)C2=O)cc1 (configuration not stated)	-5.5%	8.6%	1.65µM*	15.0	3.8%	1.0
Cc1ccc(NC(=O)COc2ccc(/C(N)=N/O)cc2)cc1C	26.6%	6.9%	7.1%	84.1*	-2.5%	5.0
CNc1cnn(-c2ccccc2)c(=O)c1Cl	2.8%	17.1%	31.4%	36.8	20.6%	-3.5
COc1ccc(/C=C/C(=O)c2ccc(C)c([N+](=O)[O-])c2)cc1O	?	?	0.0%	78.8*	18.9%	46.2*
O=C(COC(=O)CNC(=O)c1cccc([N+](=O)[O-])c1)Nc1nc2ccccc2s1	?	7.7%	8.2%	32.5	8.5%	15.0*
COc1ccc(-c2csc(Nc3cc(C)ccn3)n2)cc1OC	?	-19.1%	4.6%	63.2*	16.6%	51.1*
COc1ccc(CNC(=O)C(C)n2nc(C)n3c(cc4occc43)c2=O)cc1 (configuration not stated)	/	/	?	-6.1	17.4%	-1.4
Cc1ccccc1NP(=O)(Oc1ccccc1F)Oc1ccccc1F	-12.8%	17.9%	?	-4.4	5.0%	-3.1
COc1ccc(C2CN=NC2C(=O)c2ccccc2)cc1 (configuration not stated)	/	/	9.28µM*	25.6*	14.7µM*	20.5*
Cc1nc2c(ccc3nc(NC(=O)C(c4ccccc4)c4ccccc4)sc32)s1	-5.5%	7.1%	10.4µM*	-11.3	3.7µM*	-2.2
C/C(CC(=O)Nc1cccc(Br)c1)=N\NC(=O)c1ccc(O)cc1O	/	/	-16.5%	65.1*	12.4%	30.6*
COc1ccc(-c2csc(Nc3ccc(S(N)(=O)=O)cc3)n2)cc1OC	?	-21.8%	?	-11.0	?	-5.7
COc1ccc(C(=O)NC2CCN(C(=S)Nc3ccc(C)c(C)c3)CC2)cc1	11.7%	-12.2%	27.2%	-7.1	-8.7%	0.9
Cn1c(=O)c2c(nc(N3CCN(c4ccccn4)CC3)n2Cc2ccccc2Cl)n(C)c1=O	?	20.6µM*	13.1µM*	-18.8	9.28µM*	-1.0
CCC(C)(O)c1[nH]c2ccc(C(=O)OC)cc2c1C (configuration not stated)	/	/	133.6%	33.6*	97.3%	22.4*
Cc1nnc(NC(=O)NC(C)N2C(=O)C3C4C=CC(C4)C3C2=O)s1 (configuration not stated)	?	0.0%[46.1 µM]	-25.8%	-15.9	2.62µM*	0.9
COc1ccc(-c2nc3cc(C)ccn3c2NCC2CCCO2)cc1OC (configuration not stated)	2.7%	26.4%	/	/	/	/
CCCCNCCOCCOc1ccc(F)cc1	-2.8%	-16.6%	18.7%	0.8	3.7%	-0.9
CCCn1c(=O)c(C(=O)N/N=C/c2ccccc2F)c(O)c2ccccc21	-8.9%[46.1 µM]	1.1%	38.9%	30.4	110.0%	13.0*
CC(C)c1cccc(C(C)C)c1OCCn1ccnc1	0.0%	3.5%	-26.4%	-4.5	13.1µM*	0.9
COc1cc(/C=C/C(=O)OCC(=O)NCCN2C(=O)CSC2=O)ccc1OCC#N	/	/	10.4µM*	/	?	/
